Drawing on PubChem BioAssay (NCATS), this text covers activation, Potency and viability for 17 molecules.

Several values for one entry are separate records, joined by “and”; a condition that tells them apart may be missing. Identical values can stand only once. Inconclusive results are not listed. Values without a mark were called inactive. Activity calls are given as the source filed them. Calls come from the whole dose curve; as a rule, active = well fitted curve in the direction sought with a large enough effect; inconclusive = small, poorly fitted or top-dose-only effect, or another doubt; inactive = no such curve, though single readings can be large; an effect the other way counts as inactive or inconclusive.

The target in assay [1] is Cellular tumor antigen p53 (Homo sapiens) (UniProt P04637). In words: Primary qHTS for small molecule compounds that upregulate eGFP-tagged delta133p53alpha (in N-terminal) cells. (AID 2060322).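 For activation: cells pre-induced with doxycycline then dosed without doxycycline; series mostly up to about 56 µM; 0% = DMSO vehicle and 100% = reference activator.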 Note: nearly all actives have a fitted effect of over 75% in size. Note: potency is the fitted concentration of half-maximal effect. The following applies: NCI-H358 eGFP-delta133p53alpha fluorescence, 24 h; activation: active compounds read high. Summed up: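 NCI-H358 cells pre-induced 24 h with 10 ng/ml doxycycline for eGFP-delta133p53alpha, plated dox-free and exposed 24 h at 37C to titrated compounds. Fixed, Hoechst-stained; gated GFP peak intensity by laser scanning cytometry, normalized to DMSO (0%) and 57.5 uM 5-azacytidine (100%).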
Sequence of Cellular tumor antigen p53 (Homo sapiens) (P04637 whole entry, looked up): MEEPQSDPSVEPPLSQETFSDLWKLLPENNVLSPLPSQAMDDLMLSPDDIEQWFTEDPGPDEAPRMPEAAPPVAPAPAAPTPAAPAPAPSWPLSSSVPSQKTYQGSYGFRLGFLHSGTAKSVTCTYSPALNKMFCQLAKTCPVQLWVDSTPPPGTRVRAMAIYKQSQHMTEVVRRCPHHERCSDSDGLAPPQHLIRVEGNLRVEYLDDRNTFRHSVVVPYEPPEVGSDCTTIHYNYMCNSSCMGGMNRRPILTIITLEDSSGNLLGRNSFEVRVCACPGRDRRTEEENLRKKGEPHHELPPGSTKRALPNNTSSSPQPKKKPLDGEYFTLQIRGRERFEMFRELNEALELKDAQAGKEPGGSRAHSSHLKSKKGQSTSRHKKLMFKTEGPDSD
A general note: Quantitative high-throughput screening tests each substance at several concentrations.

In assay [2] the target is Aldehyde dehydrogenase, mitochondrial (Homo sapiens) (UniProt P05091). Description: qHTS for Inhibitors of the Aldehyde Dehydrogenase Family (ALDH2) Primary screen (AID 2061308).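 Note: plate controls were vehicle for no effect and reference inhibitor for full effect; nearly all actives have a fitted effect of over 55% in size.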
Assay [3] has as its target Retinaldehyde dehydrogenase 3 (Homo sapiens) (UniProt P47895). Description: qHTS for Inhibitors of the Aldehyde Dehydrogenase Family (ALDH1A3) Validation screen (AID 2061312). Note: % is set by controls: 0 for no effect and ±100 for the full control effect; nearly all actives have a fitted effect of over 45% in size.
Assay [4] shares this target. Description: qHTS for Inhibitors of the Aldehyde Dehydrogenase Family (ALDH1A3) Primary screen (AID 2061315).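 Note: plate controls were DMSO vehicle for no effect and reference inhibitor for full effect.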
The nature of assay [5]: BET inhibitor-based combinations targeting novel dependencies in MECOM-rearranged (r) AML: SET-2 cell line (AID 2202231).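 For viability: plate controls were DMSO treated cells for no effect and wells without cells for full effect.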 Note: nearly all actives have a fitted effect of over 35% in size. Note: potency is the fitted concentration of half-maximal effect. The following applies: SET-2 AML cells viability, CellTiter-Glo luminescence, 48 h; viability: active compounds read low, concentration not given here. In outline:
(§1)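 AML cell lines seeded at 500 cells/well, treated with 11-point dose curves for 48 h. Viability by CellTiter-Glo luminescence, normalised to DMSO and empty wells; activity expressed as AUC and per-cell-line Z-transformed AUC.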
For orientation: Cellular ATP, detected with luciferase, serves as a proxy for viable cell number.

Assay [6] can be described thus: BET inhibitor-based combinations targeting novel dependencies in MECOM-rearranged (r) AML: OCI-AML3 cell line (AID 2202232). Note: nearly all actives have a fitted effect of over 35% in size. Note: potency is the fitted concentration of half-maximal effect. The settings on record: Potency: OCI-AML3 viability. In outline: as §1
The nature of assay [7]: BET inhibitor-based combinations targeting novel dependencies in MECOM-rearranged (r) AML: MV-4-11 cell line (AID 2202233). Note: nearly all actives have a fitted effect of over 45% in size. Note: potency is the fitted concentration of half-maximal effect. In outline: (§2)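 Cells at 500/well were exposed for 48 hr to MIPE v5.0 drugs as 11-point dose curves. Viability was read by CellTiter-Glo luminescence and normalized to DMSO and empty-well controls. Activity was expressed as AUC and per-cell-line Z-AUC.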

A short description of assay [8]: BET inhibitor-based combinations targeting novel dependencies in MECOM-rearranged (r) AML: HNT-34 cell line (AID 2202234). Note: nearly all actives have a fitted effect of over 35% in size. Note: potency is the fitted concentration of half-maximal effect. Summed up:
as §2

The nature of assay [9]: BET inhibitor-based combinations targeting novel dependencies in MECOM-rearranged (r) AML: UCSD-AML1 cell line (AID 2202235). Note: nearly all actives have a fitted effect of over 40% in size. Note: potency is the fitted concentration of half-maximal effect. In outline:
as §2

Assay [10] is described as follows: BET inhibitor-based combinations targeting novel dependencies in MECOM-rearranged (r) AML: AML-191 cell line (AID 2202236; note: nearly all actives have a fitted effect of over 35% in size; note: potency is the fitted concentration of half-maximal effect). Summed up: as §1
Assay [11] can be described thus: BET inhibitor-based combinations targeting novel dependencies in MECOM-rearranged (r) AML: AML-194 cell line (AID 2202237; note: nearly all actives have a fitted effect of over 40% in size; note: potency is the fitted concentration of half-maximal effect). In outline: as §1

Turning to `COC(=O)Nc1nc2ccc(C(=O)c3ccc(F)cc3)cc2[nH]1`, the activation in [1] was 8.15% and 21.5%. The Potency entry in assay [2], in assay [3] and in [4] was “inactive” each time. For the same molecule, the Potency is 833 nM (active) in assay [5]; 590 nM (active) in assay [6]; 742 nM (active) in [7]; 417 nM (active) in assay [8]; 468 nM (active) in assay [9]; 332 nM (active) in assay [10]. The Potency in [11] was 332 nM (active).
The term viability denotes a read-out of living cells in per cent, often relative to untreated cells. Turning to `Cc1cc2c(s1)Nc1ccccc1N=C2N1CCN(C)CC1`, the activation in assay [1] was -5.86% and 20.9% and -11.5%. Besides, the Potency result in assay [2], in assay [3], in assay [4], in assay [6], in assay [7] and in assay [8] was “inactive” in each case. The Potency entry in assay [10] and in assay [11] was “inactive” throughout. In [5], the viability was 111%.
For `CC1(C)CCC(c2ccc(Cl)cc2)=C(CN2CCN(c3ccc(C(=O)NS(=O)(=O)c4ccc(N[C@H](CCN5CCOCC5)CSc5ccccc5)c(S(=O)(=O)C(F)(F)F)c4)cc3)CC2)C1`, the Potency was 26900 nM (active) in assay [1]; 1320 nM (active) in [5]; 332 nM (active) in assay [7]; 468 nM (active) in assay [8]; 1050 nM (active) in assay [9]; 742 nM (active) in assay [10]. In [11], the Potency is 833 nM (active). Also, the Potency result in assay [2], in assay [3] and in assay [4] was “inactive” throughout.
Consider `O=C(NC[C@H](O)CN1CCc2ccccc2C1)c1cc(NC2COC2)ncn1`, for which the activation in assay [1] is 11.2% and -21.4%. Also, the Potency result in assay [2], in assay [3], in assay [4], in assay [8], in [9] and in assay [10] was “inactive” each time. Also, the viability in [5] was 97%.
`CS(=O)(=O)c1ccc(-c2nnc(/C=C/c3nnc(-c4ccc(C#N)cc4)o3)n2-c2ccccc2Cl)nc1`: in assay [1], the activation is -4.77%. The Potency result in assay [2], in [3], in assay [4], in assay [8] and in assay [9] was “inactive” throughout. Besides, the viability in assay [5] is 111%. Moreover, the Potency in [7] was 10500 nM (active).
As to `CN(C)N(C)C(=O)[C@@]1(Cc2ccccc2)CCCN(C(=O)[C@@H](Cc2c[nH]c3ccccc23)NC(=O)C(C)(C)N)C1`, the activation in [1] is -17.2%. In addition, the Potency entry in [2], in assay [3], in assay [4], in assay [9], in [10] and in assay [11] was “inactive” in each case. In addition, in [5], the viability was 113%. Further, the Potency in assay [8] was 16600 nM (active).
`CCNC(=O)CCC/C=C\C[C@@H]1[C@@H](/C=C/C(O)CCc2ccccc2)[C@@H](O)C[C@@H]1O` (some centres undefined): the activation in [1] was -11.9%. Besides, the Potency result in [2], in assay [3], in assay [4], in assay [7], in assay [8] and in [9] was “inactive” each time. The Potency result in [10] and in assay [11] was “inactive” throughout. Further, the viability in assay [5] is 121%.
Turning to `Cc1nnc(C(C)C)n1C1CC2CCC(C1)N2CC[C@H](NC(=O)C1CCC(F)(F)CC1)c1ccccc1` (some centres undefined), in [1], the activation was -6.68%. Moreover, the Potency entry in [2], in assay [3], in [4], in [6], in assay [8] and in [10] was “inactive” each time. In addition, in assay [5], the viability is 113%.
For `c1cc(Nc2cc(C3CC3)[nH]n2)nc(Nc2ccc3nc[nH]c3c2)n1`, the Potency was 849 nM (active) in assay [1]; 662 nM (active) in assay [5]; 263 nM (active) in [6]; 263 nM (active) in assay [8]; 332 nM (active) in assay [9]; 235 nM (active) in assay [10]. Also, in [11], the Potency was 372 nM (active). Besides, the Potency result in assay [2], in [3] and in assay [4] was “inactive” each time.
Consider `COc1cc2c(cc1OC)CN(CCc1ccc(NC(=O)c3cccc4c(=O)c5cccc(OC)c5[nH]c34)cc1)CC2`, for which the activation in assay [1] is -17.9%. The Potency result in assay [2], in assay [3], in assay [4], in [6], in [8] and in assay [9] was “inactive” in each case. Further, the Potency result in [10] and in assay [11] was “inactive” each time. Besides, in assay [5], the viability was 111%.
In the case of `Cc1nc(Nc2n[nH]c3c2CN(C(=O)N[C@H](CN(C)C)c2ccccc2)C3(C)C)c2sccc2n1`, the Potency in [1] is 10700 nM (active); in assay [5] it was 1480 nM (active); in assay [6], 468 nM (active); in [8], 1180 nM (active); in assay [9] it was 148 nM (active); in assay [10] it was 1180 nM (active). Moreover, the Potency in [11] was 1660 nM (active). Further, the Potency entry in assay [2], in [3] and in [4] was “inactive” each time.
Take `C[C@]12CC[C@H](O)CC1=CCC1C2CC[C@]2(C)C(n3cnc4ccccc43)=CCC12` (some centres undefined): the activation in assay [1] is 20.1% and 28.6%. For the same molecule, the Potency entry in assay [2], in assay [3], in assay [4], in assay [6], in assay [8] and in [9] was “inactive” each time. For the same molecule, the Potency entry in assay [11] was “inactive”. For the same molecule, the viability in assay [5] was 118%. In assay [10], the Potency is 18600 nM (active).
For `CCO[C@@H]1OC(=O)C[C@@H]1NC(=O)[C@@H]1CCCN1C(=O)[C@@H](NC(=O)c1ccc(N)c(Cl)c1)C(C)(C)C`, the activation in assay [1] is -7.64%. The Potency result in assay [2], in assay [3], in assay [4], in assay [7], in assay [8] and in assay [9] was “inactive” in each case. For the same molecule, the Potency result in [11] is “inactive”. For the same molecule, in [5], the viability was 112%.
As to `CC1(C)Cc2c(-c3ccccc3)c(-c3ccc(Cl)cc3)c(CC(=O)O)n2C1`, the activation in assay [1] is -18.1% and -12.4%. The Potency result in assay [2], in assay [3], in assay [4], in [9], in assay [10] and in assay [11] was “inactive” each time. Further, the viability in assay [5] was 104%. Also, in assay [7], the Potency was 23500 nM (active).
For `CCN(c1cc(-c2ccc(CN3CCOCC3)cc2)cc(C(=O)NCc2c(C)cc(C)[nH]c2=O)c1C)C1CCOCC1`, the activation in [1] is -17.7%. For the same molecule, the Potency result in assay [2], in assay [3], in [4], in assay [8], in assay [9] and in [10] was “inactive” each time. Moreover, the Potency result in assay [11] is “inactive”. The viability in [5] was 94.8%.
As for `NC(=O)c1cccc2cn(-c3ccc([C@@H]4CCCNC4)cc3)nc12`, the activation in assay [1] was 20.3% and 6.68%. Also, the Potency result in assay [2], in assay [3] and in assay [4] was “inactive” in each case. Also, the values for the Potency in assay [5] and in assay [7] were 14800 nM (active) and 4170 nM (active), respectively.
On to `CC(=O)N1CCN(CCOc2ccc(C3CCN(C4=Nn5c(nnc5C(F)(F)F)CC4)CC3)cc2)CC1`, for which, in [1], the activation is -2.39%. The Potency entry in assay [2], in assay [3], in assay [4], in [8] and in [9] was “inactive” each time. The Potency in assay [5] is 14800 nM (active).
